Laboratory results as given in PubChem BioAssay AID1159580 (chemical genetic matrix, 2015).
Several values for one entry are separate records, joined by “and”; a condition that tells them apart may be missing. Equal values may be shown once. About 2,000 (36%) of roughly 5,500 compounds were called active. Another 18% or so got no clear call; they are omitted. Cut-off read from the data, not from the text of the source: active = normalized growth mostly below about 0.91 (no sharp cut-off); inconclusive = no clear call, values can overlap the other calls; inactive = mostly above about 0.92. The list shows a part of the results.

Assay: chemical genetic growth profiling, strain panel (AID 1159580);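 note: tested at 20 µM; growth read once vehicle control cultures reached saturation at 30 °C; 1 = growth at the plate median or of vehicle wells; lower values mean less growth of the strain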
Conditions: S. cerevisiae deletion strains, growth OD

Measured: normalized growth

CC[C@@H](CO)NC(=O)[C@@H]1C=C2c3cccc4[nH]cc(c34)C[C@H]2N(C)C1
inactive: locus YAL013W, strain DEP1, active compounds read low 0.989 | locus YAL021C, strain ccr4, active compounds read low 1 | locus YAL026C, strain drs2, active compounds read low 0.996 | locus YAL030W, strain snc1, active compounds read low 0.997 | locus YBL061C, strain skt5, active compounds read low 0.999 | locus YBR009C, strain hhf1, active compounds read low 0.992 | locus YBR021W, strain FUR4, active compounds read low 1 | locus YBR023C, strain chs3, active compounds read low 0.997 | locus YBR171W, strain sec66, active compounds read low 0.998 | locus YBR229C, strain ROT2, active compounds read low 0.99 | locus YBR231C, strain swc5, active compounds read low 0.988 | locus YBR279W, strain paf1, active compounds read low 0.996 | locus YCL011C, strain gbp2, active compounds read low 1 | locus YCL016C, strain dcc1, active compounds read low 0.994 | locus YCL029C, strain bik1, active compounds read low 0.984 | locus YCL069W, strain vba3, active compounds read low 1 | locus YCR088W, strain abp1, active compounds read low 0.998 | locus YDL005C, strain med2, active compounds read low 1 | locus YDL035C, strain GPR1, active compounds read low 1 | locus YDL040C, strain nat1, active compounds read low 0.997 | locus YDL074C, strain BRE1, active compounds read low 1.02 | locus YDL101C, strain DUN1, active compounds read low 0.993 | locus YDL134C, strain PPH21, active compounds read low 0.98 | locus YDL185W, strain tfp1, active compounds read low 0.981 | locus YDL192W, strain arf1, active compounds read low 0.988 | locus YDR001C, strain nth1, active compounds read low 0.998 | locus YDR069C, strain doa4, active compounds read low 0.995 | locus YDR101C, strain arx1, active compounds read low 0.995 | locus YDR137W, strain rgp1, active compounds read low 0.995 | locus YDR150W, strain NUM1, active compounds read low 1 | locus YDR159W, strain sac3, active compounds read low 0.992 | locus YDR162C, strain NBP2, active compounds read low 1.02 | locus YDR195W, strain ref2 0.942 | locus YDR297W, strain sur2, active compounds read low 0.994 | locus YDR318W, strain mcm21, active compounds read low 0.982 | locus YDR334W, strain swr1, active compounds read low 1 | locus YDR335W, strain msn5, active compounds read low 0.999 | locus YDR388W, active compounds read low 0.99 | locus YDR392W, strain spt3, active compounds read low 0.995 | locus YDR502C, strain sam2, active compounds read low 1 | locus YEL003W, strain gim4, active compounds read low 0.998 | locus YEL037C, strain rad23, active compounds read low 1 | locus YEL061C, strain CIN8 (second series), active compounds read low 1 | locus YEL061C, strain CIN8, active compounds read low 0.998 | locus YER015W, strain faa2, active compounds read low 0.99 | locus YER016W, strain bim1, active compounds read low 0.993 | locus YER110C, active compounds read low 0.977 | locus YER111C, strain swi4, active compounds read low 1 | locus YER155C, strain BEM2 (second series), active compounds read low 0.961 | locus YER155C, strain BEM2, active compounds read low 1 | locus YER167W, strain BCK2, active compounds read low 0.974 | locus YFR010W, strain ubp6, active compounds read low 0.985 | locus YGL078C, strain dbp3, active compounds read low 0.998 | locus YGL086W, strain mad1, active compounds read low 0.959 | locus YGL167C, strain pmr1, active compounds read low 1.01 | locus YGL173C, strain kem1, active compounds read low 0.995 | locus YGL227W, strain vid30, active compounds read low 0.991 | locus YGL240W, strain doc1, active compounds read low 0.981 | locus YGL248W, strain PDE1, active compounds read low 0.986 | locus YGL253W, strain hxk2, active compounds read low 1.01 | locus YGR078C, strain PAC10, active compounds read low 0.994 | locus YGR135W, strain pre9, active compounds read low 0.958 | locus YGR229C, strain SMI1, active compounds read low 0.961 | locus YGR252W, strain gcn5, active compounds read low 0.949 | locus YHR013C, strain ard1, active compounds read low 1.02 | locus YHR027C, strain rpn1, active compounds read low 1 | locus YHR030C, strain SLT2, active compounds read low 0.99 and 1.07 | locus YHR079C, strain IRE1 (second series), active compounds read low 0.991 | locus YHR079C, strain IRE1, active compounds read low 1.07 | locus YHR094C, strain hxt1, active compounds read low 0.985 | locus YHR129C, strain ARP1, active compounds read low 0.989 | locus YHR142W, strain chs7, active compounds read low 1.01 | locus YHR200W, strain rpn10, active compounds read low 0.978 | locus YIL066C, strain RNR3, active compounds read low 0.983 | locus YIL073C, strain SPO22, active compounds read low 0.945 | locus YIL125W, strain kgd1, active compounds read low 0.998 | locus YIR030C, strain dcg1, active compounds read low 0.991 | locus YJL092W, strain hpr5, active compounds read low 0.995 | locus YJL095W, strain BCK1 (second series), active compounds read low 0.995 | locus YJL095W, strain BCK1, active compounds read low 0.981 and 1.04 | locus YJL115W, strain asf1, active compounds read low 0.995 | locus YJL129C, strain trk1, active compounds read low 0.999 | locus YJL134W, strain LCB3, active compounds read low 0.992 | locus YJL154C, strain vps35, active compounds read low 0.998 | locus YJL164C, strain tpk1, active compounds read low 0.991 | locus YJL166W, strain qcr8, active compounds read low 0.947 | locus YJL168C, strain set2, active compounds read low 0.984 | locus YJL187C, strain SWE1 (second series), active compounds read low 0.996 | locus YJR043C, strain POL32, active compounds read low 0.975 | locus YJR066W, strain TOR1, active compounds read low 0.999 | locus YJR075W, strain HOC1, active compounds read low 1.02
